Screening data (PubChem)
Sampled rows, rich in hits. Any-hit rate of the full collection: about 5.7%.
D3 antag – blocks the human D3 dopamine receptor. P35462. D3R cells, DiscoveRx beta-arrestin luminescence, antagonist mode; stronger effect = lower value. max response, negative = inhibition, %. 360,000 tested, 2.5% active. AID 652054; in the data active = max response below about -50%; inconclusive = no clear call, values can overlap the other calls; note: % is set by controls: 0 for no effect and ±100 for the full control effect
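Cells expressing the human receptor were seeded at 1500 cells/well, incubated overnight at 37 degrees C in 5% CO2, then exposed to library compounds with dopamine controls for 90 minutes at 37 degrees C before luminescent detection.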
ClpP mod – qHTS Assay for Activators of ClpP. AID 651965, 2013. purified B. subtilis ClpP, FRET peptide cleavage, 20 min. Potency, µM (series often up to 57.5 µM), for the others: top-dose activity change, negative = active. 340,000 tested, 1.9% active; active = well fitted falling curve with a large enough effect; inconclusive = small, poorly fitted or top-dose-only effect; inactive = no such curve, though single readings can be large or run the other way; note: potency is the fitted concentration of half-maximal effect; the source files actives as falling curves though it sought activators and does not explain the sign; nearly all actives have a fitted effect of over 65% in size
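FRET quenching reversal measured ClpP activation: 10 microg/mL B. subtilis ClpP at pH 8 with the FRET-FV decapeptide, read at 430 nm after 320 nm excitation. The 20-min minus 0-min signal was scaled between DMSO/no-enzyme wells and ADEP (5.8 microM final).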
GLP1R ag – GLP-1 receptor (human) agonism; P43220; HEK293 GLP-1R CRE-luciferase, luminescence, 4-6 h; cells express a hypersensitive GLP-1R form; Potency, µM (doses to about 45.6 µM), inactives show at the highest dose activation, usual class: activators; 380,000 tested, 0.007% active; note: potency is the fitted concentration of half-maximal effect; % of control where 0% means no effect
GLP-1R inv ag – GLP-1 receptor (human) inverse agonism; Potency, µM (highest dose often 38.3 µM), for inactives: at the top dose activity change, negative = inhibition, actives largely listed as inhibitors; 410,000 tested, 1.6% active; P43220; HEK293 GLP-1R CRE-luciferase, luminescence, 24 h; GLP-1R form is constitutively active; AID 624417; note: potency is the fitted concentration of half-maximal effect; % is set by controls: 0 for no effect and ±100 for the full control effect; nearly all actives have a fitted effect of over 55% in size
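GLP-1R inverse agonism mode: basal reporter luminescence in engineered HEK293 cells measured after one day of compound exposure at 37 deg C, with a 12 min room-temperature detection step.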
DRD3 agonist – activates the human D3 dopamine receptor. AID 652048. 410,000 tested, 0.58% active. P35462. D3R DiscoveRx beta-arrestin cells, luminescence, 90 min. max activation, %; in the data active = max activation above about 30%; note: 0% is about no effect
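Cells at 1500/well, incubated overnight, then treated with pinned compounds (dopamine as control) for 90 min at 37 degrees C. DiscoveRx reagent added for 30 - 60 minutes at room temperature; luminescence read.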
HEK293 tox – cytotoxicity in counter-screen for GLP-1R inverse agonists | HEK293 cAMP-luciferase reporter cells, luminescence, 24 h | Potency, µM (series often up to 38.3 µM), for inactives: at the top dose activity change, negative = inhibition, most hits filed as inhibitors | 410,000 tested, 0.13% active | AID 624418;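 note: loss of luciferase light is scored as toxicity; potency is the fitted concentration of half-maximal effect; % is set by controls: 0 for no effect and ±100 for the full control effect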
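A 23 nL compound transfer followed 12 hours of cell culture at 37 deg C; exposure then lasted 24 hr. Luciferase assay detection reagent was dispensed and plates read for luminescence after a 12 min room-temperature wait.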
An asterisk follows results filed as active. Unless noted, calls come from the whole dose curve; as a rule, active = well fitted curve in the direction sought with a large enough effect; inconclusive = small, poorly fitted or top-dose-only effect, or another doubt; inactive = no such curve, though single readings can be large; an effect the other way counts as inactive or inconclusive.

What do the screens show for `COc1ccc(CCCN2CCC(CN3C(=S)NC[C@@H]3Cc3ccccc3)CC2)cc1OC`?
D3 antag: -55*; ClpP mod: 0%; GLP1R ag: 10%; GLP-1R inv ag: 0%; DRD3 agonist: -57; HEK293 tox: 3%

How did CCOC(=O)c1cnn(-c2nc3c(C)cccc3s2)c1C do in these assays?
D3 antag: 0; ClpP mod: -3%; GLP1R ag: -6%; GLP-1R inv ag: 0%; DRD3 agonist: 7; HEK293 tox: -2%

Results for O=C(CSc1n[nH]c(=O)n1C1CC1)Nc1cc(Cl)ccc1Oc1ccccc1 ?
D3 antag: -18; ClpP mod: 0%; GLP1R ag: -6%; GLP-1R inv ag: inconclusive; DRD3 agonist: 32*; HEK293 tox: -17%

How did O=C(NCc1ccccc1)c1nc(S(=O)(=O)Cc2ccccc2)ncc1Cl do in these assays?
D3 antag: -78*; ClpP mod: 3%; GLP1R ag: -11%; GLP-1R inv ag: inconclusive; DRD3 agonist: 1; HEK293 tox: inconclusive

How did COc1ccc2[nH]c3c(c2c1)CCN1C(=O)C(CC(=O)NCCC2=CCCCC2)C[C@H](C(=O)N2CCOCC2)[C@@]31CCC1CCCC1 (stereo not given in full) do in these assays?
D3 antag: -52*; ClpP mod: 1%; GLP1R ag: 1%; GLP-1R inv ag: 6%; DRD3 agonist: 30; HEK293 tox: 10%

What do the screens show for `CC1CCN(C(=O)c2ccc3c(c2)N(Cc2ccccc2)C(=O)c2ccccc2S3(=O)=O)CC1`?
ClpP mod: 1%; GLP-1R inv ag: 2%; DRD3 agonist: -9; HEK293 tox: -21%

What do the screens show for `O=C1NC(Cc2ccc(O)cc2)c2nc3ccc(F)cc3c(=O)n2-c2ncccc21` (stereo not given)?
D3 antag: 0; ClpP mod: -4%; GLP1R ag: -1%; GLP-1R inv ag: 18%; DRD3 agonist: -15; HEK293 tox: 2%

Results for COC(=O)c1[nH]c2cccc(OC)c2c1NC(=O)CCN1CCC(C)CC1 ?
D3 antag: -77*; ClpP mod: 25µM*; GLP1R ag: -16%; GLP-1R inv ag: 0%; DRD3 agonist: -28; HEK293 tox: -5%

How did O=C1C[C@H]2C=CCc3cccc(c32)CN1Cc1ccc(Br)cc1 do in these assays?
ClpP mod: -2%

How did COc1cc(OC)c(OC)cc1/C=N/NC(=S)NCC1CCCO1 (stereo not given) do in these assays?
D3 antag: 23; ClpP mod: 32µM*; GLP1R ag: 25%; GLP-1R inv ag: 12%; DRD3 agonist: 0; HEK293 tox: inconclusive

Results for CNCC/C=C1/c2ccccc2CSc2ccccc21 ?
D3 antag: -81*; ClpP mod: -1%; GLP1R ag: 1%; GLP-1R inv ag: inconclusive; DRD3 agonist: 0; HEK293 tox: -30%

What do the screens show for `CCCCN(C=O)c1c(CC)nc2c(OCc3cccc(Cl)c3)cccn12`?
D3 antag: -1; ClpP mod: -2%; GLP1R ag: 10%; GLP-1R inv ag: inconclusive; DRD3 agonist: -6; HEK293 tox: -6%

Results for COC(=O)c1cc(C(=O)N2CCN(C(=O)c3ccco3)CC2)cc([N+](=O)[O-])c1 ?
D3 antag: 4; ClpP mod: 0%; GLP1R ag: -13%; GLP-1R inv ag: 1%; DRD3 agonist: 5; HEK293 tox: 0%

How did COc1ccc(C2Nc3ccccc3C(=O)N2Cc2ccco2)cc1COc1c(C)cccc1C (stereo not given) do in these assays?
ClpP mod: 4%

How did CC(C)c1cccc(C(C)C)c1OC(=O)[C@H]1OC(c2ccc(Br)cc2)=C[C@@H]1c1ccc(Br)cc1 do in these assays?
D3 antag: 70; ClpP mod: 1%; GLP1R ag: -2%; GLP-1R inv ag: 13µM*; DRD3 agonist: 16; HEK293 tox: -7%

Results for O=C(c1ccc(F)cc1)C1CCN(CCn2c(=S)[nH]c3ccccc3c2=O)CC1 ?
GLP1R ag: 4%; DRD3 agonist: -23

What do the screens show for `CCN(CC)c1ccc(/C=N/NC(=O)Cc2cccs2)cc1`?
D3 antag: -22; ClpP mod: 28µM*; GLP1R ag: 18%; GLP-1R inv ag: 0%; DRD3 agonist: -20; HEK293 tox: 3%

How did Cc1ccsc1/C=N/NC(=O)Cn1nc(C)c([N+](=O)[O-])c1C do in these assays?
D3 antag: -11; GLP1R ag: 1%; GLP-1R inv ag: -26%; DRD3 agonist: -5; HEK293 tox: 2%

Results for Cc1cccc2cc(C(c3nnnn3Cc3ccc4c(c3)OCO4)N3CCCC3)c(=O)[nH]c12 (stereo not given) ?
D3 antag: -51*; ClpP mod: -4%; GLP1R ag: -3%; GLP-1R inv ag: 0%; DRD3 agonist: 12; HEK293 tox: -10%

What do the screens show for `CCOCCN1CCN(C2c3ccccc3CSc3ccccc32)CC1` (stereo not given)?
D3 antag: -76*; ClpP mod: 1%; GLP1R ag: 0%; GLP-1R inv ag: inconclusive; DRD3 agonist: -34; HEK293 tox: inconclusive

What do the screens show for `Cc1ccc(C)c(NC(=O)c2cc(=O)c3cc(C)cc(C)c3o2)c1`?
ClpP mod: 1%; GLP-1R inv ag: 5%; DRD3 agonist: 1; HEK293 tox: 1%

How did Nc1nc(=O)n(C2OC(CO)C(O)C2O)cc1F (stereo not given) do in these assays?
D3 antag: -78*; ClpP mod: 0%; GLP1R ag: -2%; GLP-1R inv ag: inconclusive; DRD3 agonist: -17; HEK293 tox: -13%

Results for CCCCNC(=O)CCn1c(=O)c2ccccc2n(Cc2ccccc2C#N)c1=O ?
ClpP mod: -21%; GLP1R ag: -2%; GLP-1R inv ag: 9%; DRD3 agonist: 1; HEK293 tox: 0%
